Assay outcomes from PubChem BioAssay.
The list is not random: actives were taken first. Their share in the collection is about 0.56%.
N-glyco inh: blocks N-linked glycosylation in D54 reporter cells. D54 ERlucT glycosylation luciferase reporter, 24 h; percent of 100 nM tunicamycin response. reporter increase, % at 12.5 µM. actives 0.23% (n = 360,000). AID 588692;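 active means mean luciferase reporter signal, scaled so untreated is 0 and the glycosylation-blocking control 100, at or above a set limit in every replicate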;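 further: luciferase carries N-glycosylation sites so blocking glycosylation raises the light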
PvdQ acylase: P. aeruginosa PvdQ acylase inhibition; inhibition, % at 10 µM; actives 0.063% (n = 340,000); purified PvdQ acylase, fluorescence plate reader; in the data active means inhibition above about 30%, passing the limit was not always enough
PDI turbidity: inhibitors of human protein disulfide isomerase; PDI insulin aggregation turbidity, A650, 90 min; P07237; actives 0.052% (n = 350,000); AID 588391; inhibition, % at 10 µM;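 active means mean inhibition across replicates of 30% or more, whatever share of single replicates reach that level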
Vif imaging: HIV Vif inhibition. HEK293T cells, Vif self-association by quenched fluorescence, imaging, 24 h. inhibition, % at 7.49 µM. actives 0.35% (n = 340,000); in the data active means inhibition above about 50%, passing the limit was not always enough
ERp5 inh: inhibitors of human ERp5. inhibition, % at 9.99 µM. AID 651711. Q15084. actives 0.05% (n = 350,000). ERp5 insulin aggregation, absorbance 650 nm, 90 min;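 active means mean replicate inhibition above about 25%, with every replicate also reaching it, limit read from the data, passing the limit was not always enough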
Target sequence (Q15084 whole entry, looked up): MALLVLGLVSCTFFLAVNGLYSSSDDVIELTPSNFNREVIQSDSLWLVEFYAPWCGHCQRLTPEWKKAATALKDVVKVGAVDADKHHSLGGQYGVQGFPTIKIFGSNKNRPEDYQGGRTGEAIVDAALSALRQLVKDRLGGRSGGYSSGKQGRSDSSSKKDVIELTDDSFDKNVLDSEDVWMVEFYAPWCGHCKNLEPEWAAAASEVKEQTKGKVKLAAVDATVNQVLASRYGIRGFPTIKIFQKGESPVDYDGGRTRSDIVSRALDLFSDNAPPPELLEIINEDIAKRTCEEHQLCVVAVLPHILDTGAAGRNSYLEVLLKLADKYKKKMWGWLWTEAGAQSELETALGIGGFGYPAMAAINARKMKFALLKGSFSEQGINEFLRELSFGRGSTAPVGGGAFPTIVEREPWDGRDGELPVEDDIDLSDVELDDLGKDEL
Each line names hits and unclear results; the compound was inactive in the other large screens.

O=C(N[C@H]1CCCCNC1=O)c1cc(COc2ccc(F)cc2F)on1	none
COc1cc(C(=O)Oc2cccc(C)c2)cc(OC)c1OC	none (no result: ERp5 inh)
COc1cc2c(cc1OC)C(C)N(C(=O)Nc1ccccc1)CC2 (stereo not drawn)	N-glyco inh 35.1
O=C(Nc1cccc(F)c1)N[C@@H]1CC[C@@H](CCNS(=O)(=O)c2cccc(Cl)c2)O[C@@H]1CO	none (no result: N-glyco inh, PvdQ acylase, PDI turbidity, Vif imaging)
O=C(COc1ccccc1)NCc1ccccc1	none (no result: ERp5 inh)
COc1ccc(NC(=O)CN2C(=O)NC3(CCCC3)C2=O)c(OC)c1	none
COc1cc2c(cc1OC)C(C)N(C(=O)CCNC(=O)c1ccccc1)CC2 (stereo not drawn)	none
N#Cc1c(C(F)(F)F)cc(-c2ccco2)nc1SCc1ccccn1	none (no result: ERp5 inh)
Cc1ccc([C@H]2N[C@]3(CCCN(Cc4ccc(Cl)cc4)C3=O)[C@H]3C(=O)N(C)C(=O)[C@@H]23)cc1	ERp5 inh 26.0 (no result: PvdQ acylase)
CC(C)(C)OC(=O)NCCCC[C@H](NC(=O)c1nc[nH]c1C(=O)N1CCc2ccccc2C1)C(=O)OC(C)(C)C	none
Cc1[nH]c2ccccc2c1SCc1n[nH]c(=S)n1C	none
Cc1cc2c(cc1C)NC(c1cccnc1)C1=C(CC(C)(C)CC1=O)N2 (stereo not drawn)	none (no result: ERp5 inh)
CCN(CCCNC(=O)C1CCC(=O)N1Cc1ccc(C)cc1)c1cccc(C)c1 (stereo not drawn)	Vif imaging 51.5
O=C(/C(=C/c1ccc(Cl)cc1)c1nc2ccccc2[nH]1)c1cccs1	none (no result: ERp5 inh)
CCCNC(=O)C[C@@H]1C[C@@H]2c3cc(NS(C)(=O)=O)ccc3O[C@@H]2[C@H](CO)O1	ERp5 inh 32.3 (no result: N-glyco inh, PvdQ acylase, PDI turbidity, Vif imaging)
C[C@@H]1CN([C@H](C)CO)C(=O)c2cc(NS(=O)(=O)c3cn(C)cn3)ccc2O[C@@H](C)CCCCO[C@@H]1CN(C)C(=O)NC1CCCCC1	none (no result: N-glyco inh, PvdQ acylase, PDI turbidity, Vif imaging)
Cc1ccc(C)c(C(=O)COC(=O)c2ccc(C)c(S(=O)(=O)N3CCOCC3)c2)c1	Vif imaging 58.9
O=C(CSc1ccc([N+](=O)[O-])cn1)Nc1ccc2c(c1)OCO2	none
CCOc1ccc(S(=O)(=O)/N=C(/Nc2ccc(C(C)=O)cc2)c2ccccc2)cc1	none
Cc1cc(S(=O)(=O)N2CCCCC2CCNC(=O)C(=O)NCCN2CCOCC2)ccc1F (stereo not drawn)	none (no result: PvdQ acylase)
Cc1ccc2c(c1)[C@H]1[C@H](CO2)[C@H](c2ccccc2)[C@]2(C)C(=O)Nc3cc(Cl)ccc3C(=O)N12	none (no result: ERp5 inh)
CC1=C(/C=C/C(C)=C/C=C/C(C)=C/C(=O)O)C(C)(C)CCC1	Vif imaging 65
COC(=O)c1ccccc1NC(=O)C/C(C)=N/NC(=O)Cc1ccc(Cl)cc1	none
O=C(O)CCCCCn1c(SCC(=O)c2ccc(O)c(O)c2)nc2ccsc2c1=O	PDI turbidity 31.7 (no result: ERp5 inh)
C(=N\Nc1nc2ccccc2[nH]1)/c1ccccn1	none
CCCn1c2ccccc2c2nc3ccccc3nc21	none (no result: ERp5 inh)
CCCCCCn1c(N(CC)CC)nc2c1c(=O)[nH]c(=O)n2C	Vif imaging 51.7 (no result: ERp5 inh)
COc1ccc2nc(C)cc(NCc3ccc(F)cc3)c2c1	Vif imaging 91
COc1ccccc1C#Cc1cnc2c(c1)C(=O)N([C@H](C)CO)C[C@H](C)[C@@H](CN(C)S(=O)(=O)c1cn(C)cn1)O2	none (no result: PvdQ acylase, Vif imaging)
CCOC(=O)Cn1cnc2c(nnn2-c2ccccc2)c1=O	none (no result: PDI turbidity, ERp5 inh)
O=C(/C=C/c1ccccc1)c1ccc2c3c(cccc13)CC2	N-glyco inh 47 (no result: Vif imaging, ERp5 inh)
OC(COCC1COc2ccccc2O1)CN1CCN(c2ccccc2F)CC1 (stereo not drawn)	none (no result: ERp5 inh)
COc1ccc(CCNC(=O)/C(C#N)=C/c2ccc(OCC(=O)NCC3CCCO3)cc2)cc1OC (stereo not drawn)	PvdQ acylase 35.4
CC(C)=CCCC(C)CCO (stereo not drawn)	none (no result: PDI turbidity)
CC(=O)Nc1ccc(NC(=O)CSc2nc(=O)n3cccc(C)c3n2)cc1	PDI turbidity 32.3
O=C(NCc1ccccc1)c1ccc(Cl)c(NC2=NC3CS(=O)(=O)CC3S2)c1 (stereo not drawn)	Vif imaging 59.9 (no result: PDI turbidity)
CC(=Nc1ccccc1)C1=C(O)CSC1=O	none (no result: ERp5 inh)
O=C(/C=C/c1ccc2c(c1)OCO2)c1ccc(O)cc1O	PDI turbidity 72.5
CCOC(=O)N1CCc2cc(OC)c(OC)c3c2c1cc1cc(OC)c(OC)cc13	N-glyco inh 26
CCN(CC)c1nc2c(c(=O)[nH]c(=O)n2C)n1Cc1ccccc1	none
COc1ccc(/C=N/NC(=O)c2cccc(NC(=O)c3ccccc3Cl)c2)cc1OC	none
Nc1ncnc2c1ncn2[C@@H]1O[C@H](COP(=O)(O)O)[C@@H](O)[C@H]1O	Vif imaging 106
CC(C)c1ccc(S(=O)(=O)Nc2ccc(SC(F)F)cc2)cc1	none (no result: ERp5 inh)
CCNC(=O)[C@H]1[C@H](CO)[C@H]2Cn3c(ccc(/C=C/c4ccccc4)c3=O)[C@@H]1N2C(C)=O	none (no result: N-glyco inh, PvdQ acylase, PDI turbidity, Vif imaging)
CCOC(=O)C1CCN(Cc2cc(Cl)c3ccccc3c2O)CC1	N-glyco inh 44.0 (no result: ERp5 inh)
